Source: PubChem BioAssay (NCI)
The panel holds about 83,000 compounds, 20% with a hit somewhere; the sample as a whole holds those more often.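 The endpoint reported here, percent growth, reads 100 for growth as untreated, 0 for no net growth and -100 for all cells dead.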 The source made the active and inactive calls. How the source made its calls: active means growth percent below 10; inactive means the rest.

Legend:
Experiment in all cases: NCI-60 one-dose screen, 48 h (100 = growth as untreated, 0 = no growth, -100 = all killed)
Conditions in all cases: 10 µM unless noted
[1] = test system: DU-145 prostate
[2] = test system: K-562 leukemia
[3] = test system: MDA-MB-231 breast
[4] = test system: RXF 393 renal
[5] = test system: SF-268 CNS
[6] = test system: SF-295 CNS
[7] = test system: SF-539 CNS
[8] = test system: UACC-257 melanoma
[9] = test system: M14 melanoma
[10] = test system: HCT-15 colon
[11] = test system: HT29 colon
[12] = test system: SNB-75 CNS
[13] = test system: SNB-19 CNS
[14] = test system: U251 CNS
[15] = test system: PC-3 prostate
[16] = test system: SK-MEL-5 melanoma
[17] = test system: UACC-62 melanoma
[18] = test system: LOX IMVI melanoma
[19] = test system: SK-MEL-28 melanoma
[20] = test system: MALME-3M melanoma

Measured: growth

C#CCC#CCN1CCC[C@H]1C(=O)NCC(=O)OC
inactive: [1] 105% | [2] 98.1% | [3] 106% | [4] 105% | [5] 108% | [6] 107% | [7] 105% | [8] 93.7% | [9] 107% | [10] 102% | [11] 104% | [12] 105% | [13] 98.9% | [14] 103% | [15] 98.4% | [16] 100% | [17] 104% | [18] 94.4% | [19] 101%

NC(N)=Nc1ccc(Oc2cccc(Nc3ccc(Br)c(C(F)(F)F)c3)c2)cn1
inactive: [16] 16.9%
active: [1] -94.5% | [2] -30.3% | [3] -57.6% | [4] -10.5% | [5] 7.02% | [6] -86.8% | [7] -50.3% | [8] -28.5% | [9] -62.1% | [10] -68.3% | [11] -48.5% | [12] 9.31% | [13] -83.5% | [14] -79.6% | [15] -92% | [17] -76.9% | [18] -87.6% | [19] -32.1%

NC(N)=Nc1ccc(Nc2cccc(Nc3ccc(Cl)c(C(F)(F)F)c3)c2)cn1
active: [2] -2.73% | [13] 4.1% | [14] -43.2% | [15] -24.9%
inactive: [1] 66.1% | [3] 31% | [4] 77.6% | [5] 33.1% | [6] 11.6% | [7] 80.7% | [8] 42.9% | [9] 47.3% | [10] 68.4% | [11] 29.8% | [12] 45.6% | [16] 34.5% | [17] 24.5% | [18] 13.8% | [19] 40.3%

COc1ccc(C2CC(c3cccc(Nc4nc(Cl)nc5cc(OC)c(OC)cc45)c3)=Nc3c(N)nc(N)nc3N2)cc1 (centres undefined)
inactive: [1] 88.8% | [3] 87% | [4] 76.3% | [5] 86.5% | [6] 60.1% | [7] 91.9% | [8] 106% | [9] 93.5% | [10] 34.5% | [11] 57.8% | [12] 94.5% | [13] 70.1% | [14] 16.9% | [15] 62.7% | [16] 72.1% | [17] 95.6% | [18] 54.2% | [19] 101%
active: [2] 4.51%

Cc1c(Cl)cccc1S(=O)(=O)Nc1ccc2c(c1)C(=O)N(C1CCC(=O)NC1=O)C2=O (centres undefined)
inactive: [1] 108% | [2] 101% | [20] 55% | [3] 46.8% | [5] 82.1% | [6] 91.7% | [7] 102% | [8] 113% | [10] 24% | [11] 105% | [12] 77.4% | [13] 82.9% | [15] 95.4% | [16] 100% | [17] 98.4% | [19] 97.8%

CC(C)(C)c1ccc(C(=O)Nc2sc3c(c2C(N)=O)CC/C(=N\O)C3)cc1
inactive: [1] 42.2% | [3] 14.1% | [5] 32% | [6] 16.8% | [7] 21.6% | [9] 25% | [10] 10.4% | [12] 44.2% | [13] 26.7% | [14] 17.9% | [15] 18.7% | [17] 12.7% | [19] 31.4%
active: [2] 7.83% | [4] -14.3% | [8] 5.76% | [11] 5.87% | [16] -29.4% | [18] 3.93%

CN(C)CCNC(=O)c1ccc(-c2nc3ccc4[nH]ncc4c3c3c2CCC3)cc1
active: [1] 5.47% | [20] -0.0162% | [3] -2.41% | [5] -8.73% | [6] 2.24% | [7] -31.2% | [13] 9.44% | [15] 3.49% | [16] 7.44% | [18] -61%
inactive: [2] 11.3% | [8] 47.7% | [10] 17.2% | [11] 12.6% | [12] 40.3% | [17] 15.8% | [19] 21.9%

O=C(CN1CCN(c2cc(=O)n(-c3ccccc3)c3ccccc23)CC1)Nc1ccc(F)cc1
inactive: [1] 68.5% | [2] 37.3% | [3] 63% | [4] 71.9% | [5] 69.2% | [6] 71.8% | [7] 76.6% | [8] 49.7% | [9] 75.7% | [10] 69.2% | [11] 81% | [12] 77.2% | [13] 77.3% | [14] 80.2% | [15] 64.6% | [16] 16.9% | [17] 55.3% | [18] 67.4% | [19] 86.2%

CC[C@]12C=CCN3CC[C@@]4(c5cc(NC(=O)COc6cc(O)c7c(=O)cc(-c8ccccc8)oc7c6)c(OC)cc5N(C)[C@H]4[C@@](O)(C(=O)OC)[C@@H]1OC(C)=O)[C@@H]32
active: [1] -33.6% | [2] -1.41% | [3] -58.3% | [4] -92.1% | [5] -60.6% | [6] -85.3% | [7] -77.1% | [8] -76.1% | [9] -75.4% | [10] -69% | [11] -61% | [12] -34.2% | [13] -54.3% | [14] -87.5% | [15] -88.7% | [16] -90.9% | [17] -87.3% | [18] -93.2% | [19] -89%

Cc1ccc(C2=NN(C)C(=O)C3(CCCC3)C2)cc1
inactive: [1] 107% | [2] 107% | [3] 104% | [4] 124% | [5] 98.1% | [6] 101% | [7] 103% | [8] 100% | [9] 108% | [10] 101% | [11] 106% | [12] 93.5% | [13] 105% | [14] 103% | [15] 102% | [16] 101% | [17] 98.5% | [18] 100% | [19] 103%

COc1ccc(/C=C(\C#N)C(=O)N2c3ccccc3Sc3ccc(SC)cc32)cc1F
inactive: [1] 97.3% | [2] 80.8% | [3] 84.7% | [4] 100% | [5] 91.8% | [6] 104% | [7] 96.7% | [8] 93.1% | [9] 105% | [10] 94.9% | [11] 103% | [12] 87.6% | [13] 90.4% | [14] 92.9% | [15] 88.9% | [16] 93% | [17] 71.3% | [18] 88.8% | [19] 98.9%

COc1cc2nc(Cl)nc(Nc3cccc(C4=Nc5c(N)nc(N)nc5NC(c5ccccc5)C4)c3)c2cc1OC (centres undefined)
inactive: [1] 85.9% | [3] 90.4% | [4] 84.5% | [5] 84.3% | [6] 75.8% | [7] 99.8% | [8] 108% | [9] 90.1% | [10] 48.6% | [11] 90.3% | [12] 75% | [13] 95.6% | [14] 60.4% | [15] 75.1% | [16] 73.6% | [17] 91.3% | [18] 68% | [19] 105%
active: [2] 6.71%

NC(=O)c1cccc(C#CCNC[C@H]2C[C@@H](n3ccc4c(Cl)ncnc43)[C@H](O)[C@@H]2O)c1
inactive: [1] 108% | [2] 111% | [3] 101% | [4] 107% | [5] 102% | [6] 105% | [7] 98.9% | [8] 98.2% | [9] 104% | [10] 107% | [11] 105% | [12] 87.7% | [13] 102% | [14] 100% | [15] 102% | [16] 101% | [17] 96.1% | [18] 101% | [19] 102%

N#Cc1cn(Cc2ccc(Cl)cc2Cl)c(C(=O)c2ccc(Br)cc2)c1N
inactive: [1] 99.7% | [2] 94.9% | [3] 88.2% | [4] 95.8% | [5] 92.7% | [6] 83.7% | [7] 81.4% | [8] 92.1% | [9] 98% | [10] 94.6% | [11] 102% | [12] 89.6% | [13] 69.5% | [14] 86.1% | [15] 86.9% | [16] 97.5% | [17] 82.8% | [18] 90.1% | [19] 99%

CS(=O)(=O)Nc1cc(-c2ccc3ncc(C#N)c(NCc4cccc(F)c4)c3c2)cnc1Cl
active: [20] -35.7% | [3] 0.274% | [5] 3.62% | [6] -21.9% | [7] -26.4% | [8] 1.5% | [10] 5.75% | [11] 9.57% | [15] 4.17% | [16] -96.6% | [17] -20.2% | [18] -55% | [19] 4.56%
inactive: [1] 17.8% | [2] 14.1% | [12] 45.7% | [13] 11.9%

NC(N)=Nc1ccc(Oc2cccc(Nc3ccc(Br)c(C(F)(F)F)c3)c2)cc1
active: [2] -11.1% | [3] -7.69% | [6] -65.3% | [8] 0.206% | [9] 8.54% | [13] -15.9% | [14] -78.9% | [15] 1.98% | [17] 7.23% | [18] -97.1%
inactive: [1] 22.8% | [4] 40.7% | [5] 25.3% | [7] 54.3% | [10] 69.9% | [11] 11.5% | [12] 27.1% | [16] 22.5% | [19] 58.3%

CNc1ncc2cc(-c3ccc(-c4ncccc4F)cc3Cl)c(=O)n(CC3OCC(N)CO3)c2n1 (centres undefined)
active: [4] -9.68%
inactive: [1] 63.3% | [2] 78.8% | [3] 10.8% | [5] 24.8% | [6] 74.3% | [7] 67.4% | [8] 93% | [9] 87.9% | [10] 87.5% | [11] 48.1% | [12] 24% | [13] 69% | [14] 51.8% | [15] 81.9% | [16] 82.6% | [17] 78.6% | [18] 32.3% | [19] 92.9%

CCc1cccc2c3c(sc12)C(c1ccc(Cl)cc1)C(C#N)=C(/N=C/c1ccc(Cl)cc1)O3 (centres undefined)
inactive: [1] 12.1% | [2] 10% | [3] 33.8% | [5] 58.3% | [8] 60.4% | [10] 25% | [13] 20.1% | [14] 20.5% | [15] 16.5% | [16] 14.5% | [17] 10.7% | [18] 26.5% | [19] 56.7%
active: [4] -31% | [6] -22.7% | [7] -7.57% | [9] 1.34% | [11] 7.88% | [12] -13.9%

Nc1nc(N)c2c(n1)NC(c1ccc(Cl)cc1)CC(c1ccc(Nc3nc(NCCO)nc(N4CCOCC4)n3)cc1)=N2 (centres undefined)
inactive: [1] 86.1% | [2] 31.1% | [3] 80.5% | [4] 61.2% | [5] 61.8% | [6] 76.2% | [7] 78.4% | [8] 84.6% | [9] 88.1% | [10] 53.7% | [11] 57.2% | [12] 72.5% | [13] 87.4% | [14] 59.5% | [15] 64% | [16] 67.4% | [17] 89.9% | [18] 61.2% | [19] 83.5%
